An excerpt weighted towards active compounds, which were near 2.5% of everything screened.
Cruzain inh Det – inhibitors of Trypanosoma cruzi cruzain with detergent; 200,000 compounds, 0.43% hits; P25779; purified cruzain, Z-FR-AMC fluorescence, 0.01% Triton; Potency, µM, hits mostly inhibitors; also: nearly all actives have a fitted effect of over 40% in size
Target sequence (P25779 123-467 limits assumed): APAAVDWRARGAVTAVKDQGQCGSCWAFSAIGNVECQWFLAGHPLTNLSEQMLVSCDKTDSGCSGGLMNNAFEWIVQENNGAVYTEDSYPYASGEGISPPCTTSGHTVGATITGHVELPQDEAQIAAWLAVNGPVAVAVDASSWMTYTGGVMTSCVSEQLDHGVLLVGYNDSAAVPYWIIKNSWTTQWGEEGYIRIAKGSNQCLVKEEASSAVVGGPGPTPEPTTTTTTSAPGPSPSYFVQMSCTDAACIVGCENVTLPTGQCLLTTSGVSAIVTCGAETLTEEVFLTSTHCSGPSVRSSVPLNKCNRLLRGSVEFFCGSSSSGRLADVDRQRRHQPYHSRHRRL
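In this qHTS format, compounds are incubated with 1.5 nM cruzain for 15 min at room temperature before 2 uM Z-FR-AMC is added. Release of AMC is followed at 360/450 nm, and progress is taken as the 60 s fluorescence difference.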
Cruzain noTriton – blocks cruzain activity in detergent-free assay | P25779 | purified cruzain, Z-FR-AMC fluorescence, no detergent | Potency, µM, actives largely listed as inhibitors | 200,000 compounds, 2.3% hits; also: nearly all actives have a fitted effect of over 40% in size
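Detergent-free condition (0.00005% Triton X-100) in acetate buffer pH 5.5 with DTT. 1.5 nM enzyme and compound were pre-mixed 15 min, then 2 uM Z-FR-AMC substrate added; reaction progress from fluorescence change between first and third reads (60 s).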
Of the large screens only hits and unclear results are named; the others gave an inactive call. Calls follow the shape of the dose curve; as a rule, active = well fitted curve in the direction sought with a large enough effect; inconclusive = small, poorly fitted or top-dose-only effect, or another doubt; inactive = no such curve, though single readings can be large; an effect the other way counts as inactive or inconclusive.

Cc1ccccc1CNC(=O)Cn1ccc2cc(S(=O)(=O)N3CCCCC3)ccc21	none
COC(=O)c1cc2oc(C)cc2n1Cc1c(C)cc(C)cc1C	none
O=S(=O)(NCCO)c1cc[c]([Sb])cc1	none
CCOC(=O)c1c(NC(=O)COC(=O)Cn2cnc3ccccc32)sc(C)c1C	none
CC1CCN(c2nc3ccccc3nc2SCC(=O)Nc2ccccc2C(C)C)CC1	none
CCCCNC(=O)c1cc2c(=O)n3cccc(C)c3nc2n(Cc2ccccc2)c1=N	Cruzain inh Det 28.2µM, Cruzain noTriton inconclusive
COC(=O)c1oc2ccc(Cl)cc2c1NC(C)=O	none
O=C(Nc1ccc(Br)cc1)c1cc(-c2cccs2)nc2ccccc12	none
CCOC(=O)c1ccccc1NC(=O)c1cc2c(s1)-c1ccccc1SC2	Cruzain noTriton 7.94µM
CCCCNC(=O)CCCn1c(=O)c2ccccc2n(Cc2ccc(Cl)cc2)c1=O	none
Cc1cc2nc3c(=O)[nH]c(=O)nc-3n(C)c2cc1C=O	Cruzain noTriton inconclusive
CC(C)(C)C1CCc2c(sc(NC(=O)c3cccs3)c2C(N)=O)C1 (configuration not stated)	Cruzain noTriton 13µM
COc1cccc2cc(C(=O)Nc3ccc(CC(=O)O)cc3)c(=O)oc12	none
CC1=C(C(=O)Nc2ccc(Cl)cc2)C(c2cccs2)n2nc(SCc3cccc(Cl)c3)nc2N1 (configuration not stated)	Cruzain noTriton 3.16µM
Cc1ccc2nc(-c3cccc(NC(=O)CSc4ccc(Cl)cc4)c3)oc2c1	none
CCCCCNC(=O)C(C#N)c1nc2ccccc2nc1N1CCCC1 (configuration not stated)	Cruzain noTriton 12.6µM
COc1ccc(N2C(=O)CC(Sc3ncn[nH]3)C2=O)c(OC)c1 (configuration not stated)	Cruzain noTriton inconclusive
CCC(=O)N1CCc2cc(S(=O)(=O)NC(C(=O)Nc3cc(OC)cc(OC)c3)C(C)C)ccc21 (configuration not stated)	none
CCN(C(=O)C1CCC(CNS(=O)(=O)c2cccc3nsnc23)CC1)c1ccccc1 (configuration not stated)	none
COc1cccc(CNC(=O)C2CCN(S(=O)(=O)c3ccc4c(c3)CCCN4C(C)=O)CC2)c1	none
Oc1c(C=C2N=c3ccccc3=N2)sc(=S)n1C1CCCC1	Cruzain noTriton 20µM
CN(C)S(=O)(=O)c1ccc2c(c1)nnn2CCNC(=O)Nc1ccc(Cl)cc1	none
COc1ccc(CCNC(=O)c2ccc3c(c2)c(C)c(C)n3Cc2ccccc2)c(OC)c1OC	Cruzain noTriton inconclusive
Cc1ccccc1-c1ccc(Nc2ccc(N3CCOCC3)cc2)nn1	Cruzain noTriton 25.1µM
O=C(Nc1nc2c(s1)CCCC2)c1cc(-c2ccccc2)nc2ccccc12	Cruzain noTriton 20µM
COc1cc2c(cc1OC)-c1cc3cc(OC)c(OC)cc3c(=O)n1CC2	Cruzain noTriton inconclusive
Cn1nnc2c(NCCc3ccccc3)ncnc21	none
COc1ccc(-c2nc(-c3ccc(Br)o3)no2)cc1	none
CCCCCCCCCCCCC/C=C\[C@@H](O)[C@@H](N)CO	none
Fc1ccc(CSc2ncnc3c2oc2ccccc23)cc1	none
CCCCCC(=O)NCC(C)NC(=O)CCCCC (configuration not stated)	none
Cn1c(=O)c2c(nc(Oc3ccccc3)n2Cc2c(Cl)cccc2Cl)n(C)c1=O	none
COc1ccccc1NC(=O)c1ccc(S(=O)(=O)N2CCCC2)cc1	none
COc1ccc2c(-c3cc4ccc(OCc5ccc(F)cc5)cc4oc3=O)cc(=O)oc2c1	Cruzain noTriton 10µM
CCc1ccccc1NC(=O)Cn1nc(-c2cc(C)ccc2C)c2c(c1=O)CCCC2	none
COc1ccc([N+](=O)[O-])cc1NC(=O)CC(c1ccccc1)c1ccccc1	Cruzain noTriton 25µM
COc1cc(C2N=C(N)Nc3nc4ccccc4n32)ccc1OCC(=O)O (configuration not stated)	none
COc1ccc(-c2csc(NC(=O)c3nc(-c4ccccc4)oc3C)n2)cc1	Cruzain noTriton 7.9µM
Cc1cccc(NC(=O)CSc2nccn2Cc2ccc(F)cc2)c1C	none
Cc1ccc(NC2(c3ccccc3)C(=O)c3ccccc3C2=O)cc1F	none
Cc1cccc(OCC(=O)Nc2ccccc2C(=O)OCc2cc(=O)n3ccsc3n2)c1	none
CCCCOc1cccc(C(=O)Nc2cc(NC(=O)c3ccco3)ccc2OC)c1	none
COC(=O)c1ccccc1NC(=O)CSc1cc(-c2ccccc2)nc(C)n1	none
Cc1ccc(S(=O)(=O)Nc2cc3c(C(=O)OCc4ccccc4)c(C)oc3c3ccccc23)cc1	Cruzain noTriton 7.9µM
O=c1[nH]c(/C(Cl)=C/c2cccc(C(F)(F)F)c2)nc2cc(Cl)ccc12	Cruzain noTriton 3.16µM
COc1ccc(-c2nc3ccccc3n3c(-c4cccc(C)c4)c4c(=O)n(C)c(=O)n(C)c4c23)cc1	none
Cc1sc2nc(SCC(=O)NCc3ccco3)n(Cc3ccccc3)c(=O)c2c1C	none
O=C(CCN1CCc2ccccc21)c1ccc2c(c1)OCCO2	Cruzain noTriton 7.94µM
CCc1nc2ccc(C(=O)NCCc3ccc(OC)cc3OC)cc2nc1CC	Cruzain noTriton inconclusive
Cc1ccc(NC(=O)Cn2c(=O)ccc3cc(S(=O)(=O)N4CCC(C)CC4)ccc32)c(C)c1	none
COc1ccc2ccccc2c1C1CC(=O)N2CN(C3CCCCC3)CSC2=C1C#N (configuration not stated)	Cruzain noTriton inconclusive
CCOC(=O)c1nn(-c2cccc(OC)c2)c2nc(Nc3ccccc3)cc(=O)n12	Cruzain noTriton inconclusive
COCCNc1ncnc2onc(-c3ccc(F)cc3)c12	none
Cc1ccc(C(=O)CSc2nc(-c3ccccc3)nc3c2CCCC3)cc1C	none
O=C(Nc1nc2ccc(Cl)cc2s1)c1ccco1	Cruzain noTriton inconclusive
COc1cccc(Nc2nnc(SCc3nc4ccccc4s3)s2)c1	none
Cc1cc(NC(=O)COC(=O)c2oc3c(Cl)cccc3c2C)no1	Cruzain noTriton 12.6µM
Cc1ccc(NC(=O)NCc2ccc3c(c2)CCN3C(=O)c2ccccc2)c(Cl)c1	none
COc1ccc(Br)cc1C(=O)Nc1ccc2oc(-c3cccnc3)nc2c1	none
O=c1oc2ccccc2cc1-c1csc(Nc2nc3c(F)cccc3s2)n1	Cruzain noTriton 32µM
COC(=O)CNC(=O)C1CCN(C(=O)OCc2ccccc2)CC1	none
COc1ccc(S(=O)(=O)N(CC(=O)Nc2cccc(C(F)(F)F)c2)c2ccc(C)cc2)cc1	none
CNC(=S)N=Nc1c(O)[nH]c2ccc(C(C)C)cc12	none
COc1ccc(OC)c(CCNC(=O)Cn2ccc3cc(S(=O)(=O)N4CCCCC4)ccc32)c1	none
O=c1oc2ccccc2cc1-c1csc(Nc2nc3ccc(F)cc3s2)n1	none
COc1ccccc1NS(=O)(=O)c1cc([N+](=O)[O-])ccc1N/N=C/c1sc(N2CCOCC2)nc1-c1ccccc1	Cruzain noTriton 6.3µM
O=C(NC(=S)Nc1ccccc1N1CCOCC1)c1ccc(-c2cc(Cl)ccc2Cl)o1	Cruzain noTriton 10µM
O=C(NNC(=O)c1cc2cc3ccccc3nc2s1)c1ccc(F)cc1	Cruzain inh Det inconclusive, Cruzain noTriton 10µM
CCC(=O)Nc1ccc(/C(C)=N\NC(=O)c2ccc(C)s2)cc1	none
